Where “and” joins values, the source holds several entries; their conditions need not be identical. Equal entries are not always repeated. Records with an inconclusive call do not appear. Calls of active or inactive are those of the source. Unless noted, calls come from the whole dose curve; as a rule, active = well fitted curve in the direction sought with a large enough effect in the repeat runs; inconclusive = weak or mixed curves; inactive = no such curve, though single readings can be large; an effect the other way counts as inactive or inconclusive.
What was measured:
[1] = qHTS assay to identify small molecule agonists of the peroxisome proliferator-activated receptor delta (PPARd) signaling pathway - cell viability counter screen (AID 743211); note: nearly all actives have a fitted effect of over 55% in size; note: potency is the fitted concentration of half-maximal effect
Summary of the method: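 Tox21 library compounds, delivered in DMSO, were incubated 17 h with PPARd-bla HEK293H cells; cytotoxicity was taken from CellTiter-Glo luminescence read 30 min after reagent addition.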

[2] = qHTS assay to identify small molecule antagonists of the peroxisome proliferator-activated receptor delta (PPARd) signaling pathway - cell viability counter screen (AID 743213); note: nearly all actives have a fitted effect of over 50% in size; note: potency is the fitted concentration of half-maximal effect
Summary of the method: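 Luminescence from CellTiter-Glo, added after the bla read and incubated 30 min at room temperature, gives viability of HEK293H PPARd-bla cells exposed to compounds for 17 h at 37 C with 300 nM L165041.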

[3] = qHTS assay to identify small molecule agonists of the farnesoid-X-receptor (FXR) signaling pathway - cell viability counter screen (AID 743218); note: nearly all actives have a fitted effect of over 45% in size; note: potency is the fitted concentration of half-maximal effect
Summary of the method: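 Viability of FXR-bla HEK 293T cells is measured by ATP-based CellTiter-Glo luminescence following 16 h compound treatment at 37 C and a prior 2 h room-temperature beta-lactamase substrate step.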

[4] = qHTS assay to identify small molecule antagonists of the farnesoid-X-receptor (FXR) signaling pathway - cell viability counter screen (AID 743221; active = well fitted cell-killing curve with a large enough effect in the repeat runs, not every such curve was filed as active; note: nearly all actives have a fitted effect of over 50% in size; note: potency is the fitted concentration of half-maximal effect)
Summary of the method: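 Cytotoxicity is taken from ATP luminescence (CellTiter-Glo, 30 min, room temperature) in FXR-bla HEK 293T cells previously incubated 16 h at 37 C with compound and chenodeoxycholic acid at 50 uM final.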

[5] = qHTS assay to identify small molecule agonists of the vitamin D receptor (VDR) signaling pathway - cell viability counter screen (AID 743224); note: nearly all actives have a fitted effect of over 50% in size; note: potency is the fitted concentration of half-maximal effect
Summary of the method: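 Compounds were pin-transferred onto VDR-bla cells plated 4 h earlier; following 16 h incubation at 37C, cell viability was quantified by CellTiter-Glo luminescence after 30 min at room temperature.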

[6] = qHTS assay to identify small molecule antagonists of the vitamin D receptor (VDR) signaling pathway - cell viability counter screen (AID 743225); note: nearly all actives have a fitted effect of over 50% in size; note: potency is the fitted concentration of half-maximal effect
Summary of the method: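 Same-well multiplex: following 16 h treatment of HEK 293T cells carrying a UAS-driven beta-lactamase reporter with compound and agonist (3 nM final), and a 2 h FRET substrate step, CellTiter-Glo was added and luminescence read after 30 min.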

[7] = qHTS assay to identify small molecule agonists of the endoplasmic reticulum stress response signaling pathway (AID 1159516; active = well fitted activation curve with a large enough effect in the signal ratio in the repeat runs, not every such curve was filed as active; the % refers to the signal ratio; note: potency is the fitted concentration of half-maximal effect)
Summary of the method: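 Using a HeLa line with an ESRE-driven beta-lactamase gene, agonist activity was measured by FRET substrate fluorescence (460 and 530 nm emission) after cells were treated with compounds for 5 hr at 37 C and 5% CO2.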

[8] = qHTS assay to identify small molecule antagonists of the retinoid-related orphan receptor gamma (ROR-gamma) signaling pathway - cell viability counter screen (AID 1159520); note: nearly all actives have a fitted effect of over 50% in size; note: potency is the fitted concentration of half-maximal effect
Summary of the method: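 Tet-on ROR gamma CHO cells were given compounds for 2 hr, then doxycycline hyclate at 1 uM final, and incubated 16 hr at 37 C. Viability was measured as ATP content by CellTiter-Glo luminescence.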

[9] = target: Bile acid receptor (Homo sapiens) (UniProt Q96RI1); assay: qHTS assay to identify small molecule agonists of the farnesoid-X-receptor (FXR) signaling pathway (AID 743220; active = well fitted activation curve with a large enough effect in the signal ratio in the repeat runs, not every such curve was filed as active; the % refers to the signal ratio; note: % is set by controls: 0 for no effect and ±100 for the full control effect)
Summary of the method: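 FXR-UAS-bla HEK 293T cells carrying a UAS-driven beta-lactamase reporter were plated for 5 h at 37C/5% CO2, then exposed to DMSO-dissolved Tox21 10K compounds for 16 h at 37C. A LiveBLAzer B/G FRET substrate was loaded for 2 h at room temperature before fluorescence reading.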

[10] = target: Nuclear receptor ROR-gamma (Homo sapiens) (UniProt P51449); assay: qHTS assay to identify small molecule antagonists of the retinoid-related orphan receptor gamma (ROR-gamma) signaling pathway (AID 1159521; note: nearly all actives have a fitted effect of over 50% in size; note: potency is the fitted concentration of half-maximal effect)
Summary of the method: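 Inducible-expression reporter assay: doxycycline (1 uM final) switched on RORγ in CHO cells bearing a ROR response element-luciferase construct, with test compounds present from 2 h beforehand. Decreased luminescence after 16 h defined antagonist activity.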

[11] = qHTS assay to identify small molecule agonists of the AP-1 signaling pathway - cell viability counter screen (AID 1159525; calls by dose curve; note: nearly all actives have a fitted effect of over 55% in size; note: potency is the fitted concentration of half-maximal effect)
Summary of the method: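 Same-well cytotoxicity counter screen of the Tox21 10K library in ME-180 cells. The readout is ATP-dependent luminescence after 5 h compound treatment. Data are normalised to DMSO and tetra n-octyl ammonium bromide controls.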

[12] = target: Peroxisome proliferator-activated receptor delta (Homo sapiens) (UniProt Q03181); assay: qHTS assay to identify small molecule antagonists of the peroxisome proliferator-activated receptor delta (PPARd) signaling pathway (AID 743215; active = well fitted inhibition curve with a large enough effect in the signal ratio in the repeat runs, not every such curve was filed as active; the % refers to the signal ratio;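 note: cells stimulated with agonist L165041 at 300 nM final during compound exposure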; note: potency is the fitted concentration of half-maximal effect)
Summary of the method: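 Plated HEK293H PPARd-bla cells rested 5 h at 37 C and 5% CO2. Compound, then agonist L165041 at 300 nM final, was added; 17 h at 37 C followed. Substrate loading, 2 h room temperature, fluorescence measured.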

[13] = target: Vitamin D3 receptor (Homo sapiens) (UniProt P11473); assay: qHTS assay to identify small molecule agonists of the vitamin D receptor (VDR) signaling pathway (AID 743222; calls by dose curve; note: % is set by controls: 0 for no effect and ±100 for the full control effect)
Summary of the method: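 Fluorescence from cleaved LiveBLAzer B/G FRET substrate served as readout. VDR-bla cells had been treated 16 h at 37C with test compounds in DMSO, following a 4 h settling period, and substrate was loaded for 2 h at RT.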

[14] = target: Peroxisome proliferator-activated receptor delta (Homo sapiens) (UniProt Q03181); assay: qHTS assay to identify small molecule agonists of the peroxisome proliferator-activated receptor delta (PPARd) signaling pathway (AID 743212; calls by dose curve; note: % is set by controls: 0 for no effect and ±100 for the full control effect)
Summary of the method: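 Tox21 library screened in GeneBLAzer PPARd UAS-bla HEK293H cells. After compound treatment at 37 C, a FRET-based beta-lactamase substrate was applied for 2 h and fluorescence recorded.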

[15] = qHTS assay to identify small molecule agonists of the endoplasmic reticulum stress response signaling pathway - cell viability counter screen (AID 1159517; calls by dose curve; note: nearly all actives have a fitted effect of over 50% in size; note: potency is the fitted concentration of half-maximal effect)
Summary of the method: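 In parallel with the ESRE reporter read, cytotoxicity was scored by CellTiter-Glo luminescence (30 min, room temperature) on HeLa ESRE-bla cells dosed for 5 hr.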

[16] = qHTS assay to identify small molecule agonists of the AP-1 signaling pathway (AID 1159526; calls by dose curve; note: % is set by controls: 0 for no effect and ±100 for the full control effect)
[17] = target: Vitamin D3 receptor (Homo sapiens) (UniProt P11473); assay: qHTS assay to identify small molecule antagonists of the vitamin D receptor (VDR) signaling pathway (AID 743223; active = well fitted inhibition curve with a large enough effect in the signal ratio in the repeat runs, not every such curve was filed as active; the % refers to the signal ratio; note: potency is the fitted concentration of half-maximal effect)
Summary of the method: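 Quantitative HTS in VDR-bla reporter cells stimulated with 1alpha,25-dihydroxyvitamin D3, 3 nM final. Compound exposure 16 h, 37C, 5% CO2. Read-out: beta-lactamase FRET substrate fluorescence, 2 h RT.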

[18] = target: Retinoic acid receptor RXR-alpha (Homo sapiens) (UniProt P19793); assay: qHTS assay to identify small molecule agonists of the RXR signaling pathway (AID 1159527; calls by dose curve; note: % is set by controls: 0 for no effect and ±100 for the full control effect; nearly all actives have a fitted effect of over 35% in size)
Summary of the method: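 Compounds in DMSO were added to RXR-alpha-UAS-bla HEK 293T cells kept in 2% charcoal-stripped serum, and incubated 16 hr at 37 C with 5% CO2. Reporter signal came from a 2 hr B/G FRET substrate step.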

[19] = target: Bile acid receptor (Homo sapiens) (UniProt Q96RI1); assay: qHTS assay to identify small molecule antagonists of the farnesoid-X-receptor (FXR) signaling pathway (AID 743217; active = well fitted inhibition curve with a large enough effect in the signal ratio in the repeat runs, not every such curve was filed as active; the % refers to the signal ratio; note: % is set by controls: 0 for no effect and ±100 for the full control effect)
Summary of the method: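 Screen of the Tox21 10K library in quantitative HTS format using FXR-UAS-bla HEK 293T reporter cells. Agonist chenodeoxycholic acid, 50 uM final, added with compounds; 16 h incubation at 37 °C; beta-lactamase FRET fluorescence measured.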

Measured: Potency

Retinoic acid receptor RXR-alpha (Homo sapiens), sequence (P19793 whole entry, looked up): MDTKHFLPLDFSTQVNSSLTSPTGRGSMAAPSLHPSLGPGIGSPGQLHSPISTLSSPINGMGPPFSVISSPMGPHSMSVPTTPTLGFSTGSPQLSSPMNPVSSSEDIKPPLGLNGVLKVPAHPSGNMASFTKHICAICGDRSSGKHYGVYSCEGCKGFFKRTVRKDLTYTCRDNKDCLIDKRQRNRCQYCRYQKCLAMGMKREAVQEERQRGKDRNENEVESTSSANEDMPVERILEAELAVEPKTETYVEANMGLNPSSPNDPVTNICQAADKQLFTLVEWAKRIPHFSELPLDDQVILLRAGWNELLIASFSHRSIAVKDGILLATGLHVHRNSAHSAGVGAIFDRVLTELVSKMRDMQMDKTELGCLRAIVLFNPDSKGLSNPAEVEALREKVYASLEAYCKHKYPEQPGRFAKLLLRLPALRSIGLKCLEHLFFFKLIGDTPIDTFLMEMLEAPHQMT
Vitamin D3 receptor (Homo sapiens), sequence (P11473 whole entry, looked up): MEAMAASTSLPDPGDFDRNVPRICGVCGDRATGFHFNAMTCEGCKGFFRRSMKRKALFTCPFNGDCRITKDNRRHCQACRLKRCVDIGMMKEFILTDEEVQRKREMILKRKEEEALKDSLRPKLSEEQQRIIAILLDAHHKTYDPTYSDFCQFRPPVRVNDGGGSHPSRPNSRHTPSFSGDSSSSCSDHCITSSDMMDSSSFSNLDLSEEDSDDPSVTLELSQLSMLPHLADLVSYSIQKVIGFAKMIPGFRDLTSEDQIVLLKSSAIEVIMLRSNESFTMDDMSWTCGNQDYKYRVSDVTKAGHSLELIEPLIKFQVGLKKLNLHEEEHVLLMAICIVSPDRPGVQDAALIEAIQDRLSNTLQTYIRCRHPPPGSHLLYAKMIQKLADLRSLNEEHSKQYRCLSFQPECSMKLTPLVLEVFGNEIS
Peroxisome proliferator-activated receptor delta (Homo sapiens), sequence (Q03181 whole entry, looked up): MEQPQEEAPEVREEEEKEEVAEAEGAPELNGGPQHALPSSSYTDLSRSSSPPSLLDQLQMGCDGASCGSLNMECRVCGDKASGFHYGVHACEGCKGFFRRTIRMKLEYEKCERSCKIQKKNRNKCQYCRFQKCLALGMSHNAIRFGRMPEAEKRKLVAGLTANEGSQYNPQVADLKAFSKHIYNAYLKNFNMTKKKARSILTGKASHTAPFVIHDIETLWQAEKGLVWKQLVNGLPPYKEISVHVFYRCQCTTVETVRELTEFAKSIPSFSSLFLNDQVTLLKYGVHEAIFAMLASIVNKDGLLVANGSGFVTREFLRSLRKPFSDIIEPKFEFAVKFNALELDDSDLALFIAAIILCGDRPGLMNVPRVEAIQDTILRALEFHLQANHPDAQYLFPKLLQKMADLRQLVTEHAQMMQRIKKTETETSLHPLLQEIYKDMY
Bile acid receptor (Homo sapiens), sequence (Q96RI1 whole entry, looked up): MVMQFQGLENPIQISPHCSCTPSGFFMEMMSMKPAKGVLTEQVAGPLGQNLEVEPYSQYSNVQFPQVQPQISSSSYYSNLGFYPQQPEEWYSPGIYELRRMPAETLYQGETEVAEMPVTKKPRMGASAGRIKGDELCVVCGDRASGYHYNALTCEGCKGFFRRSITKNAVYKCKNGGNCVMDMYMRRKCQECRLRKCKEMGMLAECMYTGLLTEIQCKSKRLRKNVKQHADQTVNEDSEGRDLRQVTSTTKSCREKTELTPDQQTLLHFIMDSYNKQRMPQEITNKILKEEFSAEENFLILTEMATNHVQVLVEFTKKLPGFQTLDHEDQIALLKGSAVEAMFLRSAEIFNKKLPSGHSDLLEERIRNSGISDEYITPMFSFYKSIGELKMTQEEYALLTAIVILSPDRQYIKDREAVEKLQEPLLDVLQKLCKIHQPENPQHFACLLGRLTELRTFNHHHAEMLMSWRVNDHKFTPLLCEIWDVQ

CC(=O)[O-].CC(=O)[O-].O.O.[Cd+2]
active: [1] 0.765 µM | [2] 19.2 µM | [3] 1.53 µM | [4] 1.21 µM | [5] 1.21 µM | [6] 15.3 µM | [7] 216 nM
inactive: [8]

O=c1[nH]c2ccccc2n1C1CCN(CCCC(c2ccc(F)cc2)c2ccc(F)cc2)CC1
active: [1] 24.5 µM and 29.8 µM | [2] 21.9 µM and 29.8 µM | [3] 21.9 µM | [5] 21.9 µM | [6] 24.5 µM | [8] 24.3 µM and 29.8 µM | [10] 19.3 µM and 23.7 µM | [11] 19.5 µM
inactive: [9] | [7]

O=C(O)c1cc[c]([Hg][Cl])cc1
active: [1] 49 µM | [3] 27.5 µM | [5] 24.5 µM | [6] 21.9 µM | [8] 24.3 µM
inactive: [12] | [4] | [13] | [7]

CC(C)N1C(=O)N(c2ccccc2)CSC1=NC(C)(C)C
active: [5] 49 µM | [10] 43.3 µM
inactive: [14] | [4] | [13] | [7] | [15]

CC(=O)[O-].[Tl+]
inactive: [1] | [2] | [3] | [4] | [5] | [6] | [7] | [8] | [11] | [16]

ClC1=C(Cl)[C@]2(Cl)[C@H]3[C@H]([C@H]4C=C[C@H]3C4)[C@@]1(Cl)C2(Cl)Cl
inactive: [1] | [14] | [2] | [3] | [4] | [5] | [6] | [7] | [11] | [16]

CCCCCCCCCBr
not listed: [9] | [13] | [15] | [18] | [19]
inactive: all other assays above

N#C/C=C/C#N
active: [3] 51.3 µM
not listed: [1] | [7] | [9] | [13] | [14] | [19]
inactive: all other assays above

CC1(C)CC/C(=C/c2ccc(Cl)cc2)C1(O)Cn1cncn1 (centres undefined)
inactive: [4] | [17] | [7] | [8] | [11]
active: [5] 54.6 µM | [10] 24.2 µM

CCOCCOC(C)=O
inactive: [1] | [2] | [3] | [4] | [13] | [7] | [8] | [10] | [11] | [16]

CCCCCCCCCCCCCCCC[n+]1ccccc1
active: [1] 23.7 µM [middle of 4 runs] | [2] 25.7 µM and 21.9 µM and 24.2 µM | [4] 51.3 µM and 43.6 µM and 29.8 µM | [5] 25.7 µM [middle of 4 runs] | [6] 24.2 µM [middle of 4 runs] | [15] 34.7 µM and 34.2 µM and 12 µM | [8] 54.5 µM [middle of 4 runs] | [10] 4.27 µM [middle of 4 runs] | [11] 32.3 µM and 54.9 µM and 43 µM

Clc1ccc(COC(Cn2ccnc2)c2ccc(Cl)cc2Cl)cc1 (centres undefined)
active: [1] 16.2 µM and 17.3 µM and 21.1 µM | [2] 40.7 µM and 24.4 µM | [3] 32.3 µM and 19.4 µM and 26.6 µM | [4] 40.7 µM and 17.3 µM and 26.6 µM | [5] 20.4 µM and 13.7 µM and 26.6 µM | [6] 45.7 µM and 48.8 µM | [15] 61.4 µM | [8] 45.3 µM and 60.9 µM | [10] 45.3 µM and 30.5 µM and 23.7 µM | [11] 54.7 µM and 23.9 µM

c1ccc2c(c1)OCC(C1=NCCN1)O2 (centres undefined)
active: [1] 23.7 µM | [12] 23.7 µM | [17] 16.9 µM | [10] 23.7 µM
inactive: [5] | [6] | [7] | [8] | [11] | [16]

Clc1ccc(C(Cl)(Cl)Cl)c(Cl)c1
not listed: [9] | [15] | [19]
inactive: all other assays above

CC(C)OS(C)(=O)=O
not listed: [10] | [15] | [17]
inactive: all other assays above

ClC(Cl)=C(Cl)Cl
not listed: [3] | [12] | [14] | [15]
inactive: all other assays above
